In PubChem BioAssay AID504810 (National Center for Advancing Translational Sciences (NCATS), 2011):
The whole screen tested about 330,000 compounds, of which about 670 (0.2%) were called active. The entries come from a sample that favours actives as a whole. Values without a mark were called inactive.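 The calls were made as follows: active = activity change below a set negative limit, meaning inhibition stronger than a set level (cut at about -70% in these data); inconclusive = activity change between two set negative limits; inactive = the rest.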

Molecular target: Thyrotropin receptor (Homo sapiens) (UniProt P16473)
Test: Antagonists of the Thyroid Stimulating Hormone Receptor: HTS campaign
Details: TSHR-expressing cells, TSH-stimulated cAMP HTRF, 2 h; at 11.5 µM; stronger effect = lower value
Text: The thyroid-stimulating hormone receptor (TSHR) is a member of the 7 trans-membrane-spanning receptor (7TMR) family of cell surface receptors. TSHR-mediated hyperthyroidism is important in thyroid pathology. The development of small molecule antagonists of TSHR may lead to therapeutic approaches for TSHR-mediated hyperthyroidism caused by constitutively activating mutations or stimulating auto-antibodies associated with Graves' disease. Graves' disease is the leading cause of hyperthyroidism and is caused by autoantibodies that stimulate TSHR (TsAbs) causing thyroid growth and unregulated overproduction of thyroid hormones and existing treatments have liabilities (agranulocytosis). In addition, TSHRs are known to be expressed in multiple extrathyroidal tissues including bone, brain, kidney, testis, fat and cells of the immune system but the role of the TSHR in these tissues is not clear. Therefore, TSHR antagonists/inverse agonists could be used as probes of extrathyroidal TSHR function. Finally, TSHR inverse agonists, which are a subclass of antagonists that inhibit agonist-independent (or basal or constitutive) TSHR signaling, could be used to inhibit TSH-independent signaling in patients with recurrent or metastatic thyroid cancer who are receiving thyroid hormone to suppress TSH. In collaboration between scientist from the NCGC and the NIDDK, a miniaturized HTRF high-throughput screen was developed. It's a cell based assay, where an anti cAMP antibody contains a fluorescent cryptate tag (excitation 337 nm; emission 620 nm) and the acceptor is cAMP-d2 (excitation 620 nm; emission 665 nm). When antibody and cAMP-d2 interact and are excited by a 337 nm light, a FRET occurs resulting in emission at 665 nm. The assay is competition between cAMP-d2 and cAMP (from the cell lysate). The homogeneous protocol allows for one step dispense after stimulation that is automation friendly. NIH Chemical Genomics Center [NCGC] NIH Molecular Libraries Probe Centers Network [MLPCN] MLPCN Grant: MH090855-01 Assay Submitter (PI): Marvin Gerhengorn
1. 3ul of 200 TSHR freshly harvested cells/well are dispensed into a 1536 TC-treated white solid bottom plate. 2. Through pintool addition, 23nl of compounds and control in 100% DMSO are added to the plate. 3. Then 1ul of EC80 TSH (4nM final) is added to the plate. 4. Assay is incubated at 37 deg C for 2 hours. 5. 2ul of cAMP antibody diluted 1:20 in lysis buffer is added. 6. Immediately following, 2ul of d2 diluted 1:20 in HBSS is added seperately. 7. The assay is incubated for 30 minutes at ambient room temperature. 8. The result is obtained by using a ViewLux read-out with HTRF settings.
% is scaled to controls: 0 for no effect and ±100 for the full control effect.

Chain of Thyrotropin receptor (Homo sapiens) (P16473 whole entry, looked up): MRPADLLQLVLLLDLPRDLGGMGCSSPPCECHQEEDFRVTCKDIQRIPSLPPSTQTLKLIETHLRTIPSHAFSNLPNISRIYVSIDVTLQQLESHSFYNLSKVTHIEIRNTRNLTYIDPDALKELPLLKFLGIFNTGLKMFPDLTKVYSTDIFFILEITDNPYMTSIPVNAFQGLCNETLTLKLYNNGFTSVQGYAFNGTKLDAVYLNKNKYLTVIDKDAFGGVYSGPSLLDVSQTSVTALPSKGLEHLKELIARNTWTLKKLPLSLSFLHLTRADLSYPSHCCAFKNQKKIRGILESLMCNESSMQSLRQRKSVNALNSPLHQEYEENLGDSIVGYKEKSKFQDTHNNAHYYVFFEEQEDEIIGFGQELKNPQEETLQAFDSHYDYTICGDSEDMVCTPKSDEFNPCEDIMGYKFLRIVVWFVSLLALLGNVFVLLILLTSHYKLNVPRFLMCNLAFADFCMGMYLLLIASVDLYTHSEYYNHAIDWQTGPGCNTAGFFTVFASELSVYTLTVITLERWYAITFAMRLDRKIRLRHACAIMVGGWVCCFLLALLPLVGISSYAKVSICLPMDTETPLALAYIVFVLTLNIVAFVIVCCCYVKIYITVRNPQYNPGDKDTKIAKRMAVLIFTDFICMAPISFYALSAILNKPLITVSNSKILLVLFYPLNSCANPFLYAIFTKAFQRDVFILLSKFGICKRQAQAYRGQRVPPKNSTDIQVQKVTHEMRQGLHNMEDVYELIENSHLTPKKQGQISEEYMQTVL

| SMILES | activity change, negative = inhibition |
| --- | --- |
| NC(=O)c1ccc(Nc2ccc3nonc3c2[N+](=O)[O-])cc1 | 27.6% |
| CCc1nn(CC(=O)N2CCN(c3cc(C)ccc3C)CC2)c(=O)c2cc3occc3n12 | 12.8% |
| NC(=O)COC(=O)c1cc(S(=O)(=O)N2CCN(c3ccccc3)CC2)ccc1Cl | -4.47% |
| CN(C)c1ccc(CNC(=O)CN2C(=O)COc3ccc(S(=O)(=O)N4CCCC4)cc32)cc1 | -5.17% |
| CN1CCCc2cc(C#N)c(=O)[nH]c21 | 4.52% |
| Cc1ccc(C(=O)Nc2ncccc2C)cc1S(=O)(=O)N1CCOCC1 | -1.78% |
| CSc1nnc(-c2ccc(C(F)(F)F)cn2)o1 | 7.33% |
| CCN(CC(=O)Nc1ccccc1C(F)(F)F)C(=O)CSCc1c(C)noc1C | 4.59% |
| CC1(C)NC(=O)N(CC(=O)N2CCN(S(=O)(=O)c3ccccc3F)CC2)C1=O | 1.38% |
| CC1(C)O[C@@H]2[C@H](O1)[C@@H](CO)O[C@H]2n1c(N2CCCCC2)nc2c(N)ncnc21 | -5.04% |
| COCCCn1c(Cc2csc(Nc3cccc(Cl)c3)n2)nnc1SCC(=O)OC1CCCCC1 | -4.53% |
| COC(=O)c1ccc(COC(=O)c2c(C)nn(Cc3ccccc3Cl)c2Cl)o1 | -21.4% |
| CCOc1ccc(C(CC(=O)O)NC(=O)C23CC4CC(CC(C4)C2)C3)cc1OC (centres undefined) | -4.83% |
| CCOc1ccc(C(=O)NC2CCN(CC(=O)NCc3cccs3)CC2)cc1 | 1.48% |
| CCOC(=O)c1ccc(NC(=O)c2nc[nH]c2C(=O)N[C@@H](CCCCNC(=O)OC(C)(C)C)C(=O)OC(C)(C)C)cc1 | -6.71% |
| O=C(CCCN1C(=O)CCC1=O)Nc1ccc(Cl)c(C(F)(F)F)c1 | 1.2% |
| COc1ccccc1C(=O)NCCC(=O)N(C)Cc1cccnc1 | 9.57% |
| C=CC1(C)CC(=O)C2(O)C(C)(O1)C(OC(C)=O)C(O)C1C(C)(C)CCC(O)C12C (centres undefined) | 107% |
| O=C(CSc1ncn[nH]1)Nc1nc(-c2cccc([N+](=O)[O-])c2)cs1 | 7.62% |
| CCOc1ccc(N(CC(=O)NC2CCCCCC2)S(=O)(=O)c2c(C)[nH]c(=O)[nH]c2=O)cc1 | -10.6% |
| COc1cc(OC)c(S(=O)(=O)Nc2ccccc2C(=O)O)cc1S(=O)(=O)Nc1ccccc1C(=O)O | -2.52% |
| COc1cc(OC)cc(C(=O)NNC(=O)CNC(=O)c2ccc(Br)o2)c1 | -4.32% |
| CCN(Cc1ccccc1)C(=O)Cc1ccc(OC)c(S(=O)(=O)N2CCOCC2)c1 | 0.0578% |

| SMILES | activity change, negative = inhibition |
| --- | --- |
| CCOCCCNC(=O)C(NC(=O)c1ccccc1O)c1ccccc1 (centres undefined) | 1.46% |
| COc1ccc(NC(=O)CN2C(=O)COc3ccc(S(=O)(=O)N4CCOCC4)cc32)cc1 | -2.02% |
| CN(C)c1cc2c(Nc3ccc4c(cnn4Cc4ccccc4)c3)ncnc2cn1 | -17.2% |
| Cc1ccc(Nc2nc(N3CCOCC3)nc(N3CCOCC3)n2)cc1Cl | -135% (active) |
| CN(c1ccccc1)S(=O)(=O)c1cc(C(=O)OCC(=O)N2CCN(C(=O)c3ccco3)CC2)ccc1Cl | -10.1% |
| O=C(CCN1C(=O)C2C3CCC(C3)C2C1=O)Nc1ccc(Cl)cc1Cl (centres undefined) | 1.9% |
| Cc1cc(CNC(=O)c2cccc([N+](=O)[O-])c2)c2ccccc2n1 | -9.8% |
| COc1ccc(C(=O)NCC2CCCN2S(=O)(=O)c2cccs2)cc1OC (centres undefined) | 4.47% |
| CC(=O)N1c2ccc(S(=O)(=O)N(C)CC(=O)N(C)Cc3ccccc3)cc2CC1C (centres undefined) | -99.1% (active) |
| CCCC1(C(=O)OC)NC(c2ccco2)C2C(=O)N(C)C(=O)C21 (centres undefined) | -3.19% |
| CC(NC(=O)c1cc(=O)[nH]c2ccccc12)c1ccc(F)cc1F (centres undefined) | -93% (active) |
| CC(=O)N1c2ccc(S(=O)(=O)NCCC(=O)N(C)C3CCCCC3)cc2CC1C (centres undefined) | 4.56% |
| COc1cc(/C=C(/NC(=O)c2ccc(Cl)cc2Cl)C(=O)O)cc(OC)c1OC | -0.961% |
| CC(C)c1ccc(NC(=S)NC2CC3C=CC2C3)cc1 (centres undefined) | -4.5% |
| COc1cc([N+](=O)[O-])cc([N+](=O)[O-])c1NC(=O)N1CCOCC1 | -0.913% |
| Cc1cc(C)c(C#N)c(SCC(=O)Nc2ccccc2)n1 | 1.53% |
| Cc1cccc(C)c1NC(=O)CSc1nc2c([nH]1)c(=O)n(C)c(=O)n2C | -2.1% |
| O=C(Cc1c(F)cccc1Cl)Nc1ncc([N+](=O)[O-])s1 | -13.2% |
| COc1ccc(S(=O)(=O)N2CCN(C)CC2)c(C)c1 | -0.476% |
| CCOc1ccc(N(CC(=O)NCCc2ccc(F)cc2)S(=O)(=O)c2ccccc2)cc1 | -7.25% |
| CNC(=O)C1CCN(S(=O)(=O)c2c(C)noc2/C=C/c2cccc(C)c2)CC1 | 9.08% |
| Cc1ccc2cc(C)c(N3CCN(c4ccc(F)cc4)CC3)nc2c1 | 12.4% |
| Cc1ccccc1NC(=O)CSc1nc2ccc(Nc3nc(N4CCOCC4)nc(N4CCOCC4)n3)cc2s1 | -6.48% |

| SMILES | activity change, negative = inhibition |
| --- | --- |
| Cc1ccc(Nc2nc(N)nc(CN3CCN(Cc4ccccc4)CC3)n2)cc1Cl | 5.19% |
| Cc1cccc(N2CCC(NCc3c(C(=O)N4CCCCC4)nc4c(C)cccn34)CC2)c1 | 4.5% |
| [O-][n+]1onc2c1CCc1[nH]c(-c3ccccc3)nc1-2 | -36.4% |
| O=C(Nn1c(SCc2ccc([N+](=O)[O-])cc2)nc2ccccc2c1=O)c1ccc(F)cc1 | -74.2% (active) |
| Cc1sc2ncn(CC(=O)NCCCC(=O)N3CCN(c4ccccc4F)CC3)c(=O)c2c1C | 3.65% |
| CCCn1c(=O)c2[nH]c(-c3ccc(OCC(=O)NCCN)cc3)nc2n(CCC)c1=O | 26.4% |
| O=C(NC(Nc1nc2ccc([N+](=O)[O-])cc2s1)(C(F)(F)F)C(F)(F)F)c1ccccc1 | -78.9% (active) |
| COc1cc(NC(=O)c2cc([N+](=O)[O-])ccc2Br)ccc1NC(=O)c1ccco1 | -16.5% |
| CC(C)C[C@H](NC(=O)[C@H](O)[C@H](N)Cc1ccccc1)C(=O)O | -6.27% |
| Cc1ccnc(NS(=O)(=O)c2ccc(NC(=O)c3oc4ccc(F)cc4c3C)cc2)n1 | 4.87% |
| Cn1nccc1C(=O)NC1CCCc2c1cnn2-c1ccccc1F (centres undefined) | -36.6% |
| O=C1NC2(CCCCCC2)C(=O)N1CCS(=O)(=O)Oc1ccccc1 | -2.81% |
| O=C(CCSCCc1ccccn1)Nc1nccs1 | -1.45% |
| C[C@H](NC(=O)c1nc[nH]c1C(=O)NCC(=O)OC(C)(C)C)C(=O)OCc1ccccc1 | -7.53% |
| CCC(C)NC(=O)C1CCC(=O)N1Cc1ccc(C)cc1 (centres undefined) | 1.98% |
| O=C(Nc1ccc(C(=O)NCc2ccccc2Cl)cc1)C1=CSCCO1 | -135% (active) |
| COc1ccc(-n2cnnc2SCC(=O)Nc2cccc([N+](=O)[O-])c2)cc1 | -5.22% |
| Cc1ccc(S(=O)(=O)N2[C@@H](c3ccc(Br)cc3)C(C(=O)O)=C[C@H]2CC2CCCC2)cc1 | -5.29% |
| CCNC(=O)NC(=O)C(C)OC(=O)C1CCN(S(=O)(=O)c2ccccc2F)CC1 (centres undefined) | 15.3% |
| Cc1ccc(SCC(=O)c2cc(C)c(OC(=S)N(C)C)c(C)c2)cc1 | -25% |
| O=C(CNC(=O)c1cc(=O)[nH]c2ccccc12)Nc1ccc(F)c(F)c1 | 1.67% |
| COC(=O)c1cc(=O)n(-c2c(Cl)cc(C(F)(F)F)cc2Cl)[nH]1 | -90% (active) |
| C=CCc1ccccc1OCC(O)CN1CCN(CCO)CC1 (centres undefined) | 3.81% |

| SMILES | activity change, negative = inhibition |
| --- | --- |
| O=C1C=C(c2cccc(Cl)c2O)C[C@@H](c2ccc(F)cc2)C1 | -23% |
| Cc1nc2nc(CSc3nc4ccccc4s3)cc(=O)n2[nH]1 | -15% |
| CCCCN(C(=O)c1ccc2ccccc2c1)c1c(N)n(CCCC)c(=O)[nH]c1=O | -8.5% |
| Cc1cc(C(=O)N/N=C/c2cc([N+](=O)[O-])cc(C)c2O)n[nH]1 | 13.9% |
| COCCn1c(Cc2cccn2C)nnc1SCC(=O)Nc1nccs1 | 4.54% |
| Cc1nnc(NC(=O)CSc2nccn2-c2cccc(C)c2C)s1 | -14.2% |
| CSc1cccc(NC(=O)CN2C(=O)COc3ccc(S(=O)(=O)N4CCOCC4)cc32)c1 | -134% (active) |
| c1n[nH]c(NCc2ccc3c(c2)OCO3)n1 | 5.91% |
| CCC1SC2=NCCN2C1(O)c1ccc(Cl)cc1 (centres undefined) | 6.43% |
| CCCCCCCCc1c(O)nc(-n2[nH]c(C)c(CCO)c2=O)[nH]c1=O | 7.75% |
| O=C(CN1C(=O)NC2(CCCCCC2)C1=O)Nc1ccc([N+](=O)[O-])cc1 | 0.839% |
| Cc1ccc(S(=O)(=O)NC2(C(F)(F)F)NC(=O)N(CCc3ccccc3)C2=O)cc1 (centres undefined) | -3.44% |
| COc1ccc(S(=O)(=O)n2cnc3ccccc32)c(C)c1 | -81.3% (active) |
| CCOC(=O)NN1C(=O)c2ccccc2NC1c1ccccc1O (centres undefined) | 8.06% |
| CCOC(CNC(=O)C(=O)NCC(c1ccco1)N1CCN(c2ccc(OC)cc2)CC1)OCC (centres undefined) | 0.959% |
| Cc1ccnc(NS(=O)(=O)c2ccc(NC(=O)c3oc4ccccc4c3C)cc2)n1 | -4.53% |
| Cc1ccc(S(=O)(=O)NCCCn2ccnc2)cc1C(=O)NC(C)C | -0.615% |
| CCOc1ccc(/C=N/OCC(=O)NCc2cccs2)cc1 | -4.83% |
| CC(=O)/C(C)=N/O | 17.4% |
| CN(c1ccccc1)S(=O)(=O)c1cc(C(=O)Nc2nc3ccccc3[nH]2)ccc1Cl | -76.7% (active) |
